Measured values published in the supplement of paper PMC10732440.
± gives the standard deviation of the averaged measurements.

The compounds below were run on Caenorhabditis elegans N2 infected with Nematocida parisii ERTm1 (assay: progeny production relative to DMSO uninfected control; higher = more progeny despite microsporidia infection (inhibition of infection with low host toxicity)). Details: infection time 6 days; 40 µM.
Summary of the method: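 Wild-type C. elegans L1 larvae, synchronised by bleaching, were added at 100 per well to 96-well plates containing K-medium, E. coli OP50 and 15,000 N. parisii spores/μL, and compound was pinned in to 100 μM or 40 μM in 1% DMSO. The plates were shaken at 21°C for 6 days, after which worms were stained with Rose Bengal, scanned on a flatbed scanner and counted using WorMachine. Each compound and dose was run three times. Progeny production is expressed as a percentage of wells with vehicle but no spores, averaged over the replicates.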

SMILES	progeny production [%]
c1cnc(NCc2ccc(CNc3ncccn3)cc2)nc1	3.1 ± 0.72
O=[N+]([O-])c1ccc2c(CCc3c[nH]c4ccccc34)c[nH]c2c1	8.93 ± 1.7
C[C@@H](NC(=O)c1cccc(-c2cnc(-c3cc4ccccc4cn3)[nH]2)c1)c1ccc(F)cc1	5.74 ± 3.9
Nc1nc(Nc2ccc3nc(-c4ccc(F)cc4)cc(N)c3c2)cc(-c2ccccc2)n1	3.92 ± 1.1
Cc1c(F)cccc1NC(=O)Nc1ccc(Cl)c(S(=O)(=O)[C@H]2CCCNC2)c1O	8.9 ± 1.8
CC(C)(C)OC(=O)NCc1ccc(C(=O)N[C@H]2CCOC2=O)cc1	5.57 ± 4.2
CC1=C(/C=C/C(C)=C/C=C/C(C)=C/C(=O)Nc2ccc(O)cc2)C(C)(C)CCC1	3.02 ± 2.2
Nc1nc2c(ncn2COCCO)c(=O)[nH]1	6.44 ± 2.2
O=C1C=C(c2ccccc2)S(=O)(=O)c2ccccc21	9.24 ± 1.8
COc1ccc(OCc2ccc(COc3c(Cl)cccc3Cl)cc2)c(Cl)c1	5.83 ± 3.1
Oc1c(C(Nc2ccccn2)c2ccccc2)ccc2cccnc12 (stereo not given)	8.66 ± 7.6
CCOc1noc2cc(OCCC3CCN(c4ccc(C)nn4)CC3)ccc12	4.43 ± 1.4
O=C(NO)C1(CS(=O)(=O)c2ccc(Oc3ccc(Cl)cc3)cc2)CCOCC1	5.79 ± 0.11
Nc1nnc(-c2ccc(Cl)cc2)s1	5.44 ± 1.4
O=C(O)[C@H]1C2CCC(CC2)[C@@H]1Nc1nc(-c2c[nH]c3ncc(F)cc23)ncc1F	8.03 ± 4.7
O=C(Nc1cccc(C2=NCCN2)c1)c1ccc(-c2ccc(C(=O)Nc3cccc(C4=NCCN4)c3)cc2)cc1	7.71 ± 2.9
OC(Cn1cncn1)(Cn1cncn1)c1ccc(F)cc1F	3.82 ± 1.7
CO/N=C(\C(=O)N[C@@H]1C(=O)N2C(C(=O)OCOC(=O)C(C)(C)C)=C(/C=C\c3scnc3C)CS[C@H]12)c1csc(N)n1	4.46 ± 2.2
Nc1nc2c(ncn2/C=C2/CC2(CO)CO)c(=O)[nH]1	3.83 ± 2.6
CCNC(=O)Nc1cc2c(-c3ccnc(C)c3)ccc(CNC(=O)OC)c2cn1	4.61 ± 1.9

SMILES	progeny production [%]
CC(Cc1ccccc1)C(=O)Nc1ccc(Cl)cc1C(=O)O (stereo not given)	7.65 ± 4.2
COc1ccc(C[C@@H](C)[C@@H](C)Cc2ccc(OC)c(OC)c2)cc1OC	3.86 ± 0.4
Cc1cc(O)c2c(c1)C(=O)c1c(I)c(O)c(I)c(O)c1C2=O	8.9 ± 5.8
CSC[C@H]1CN(Cc2c[nH]c3c(N)ncnc23)C[C@@H]1O	8.02 ± 2.9
OCCCCn1cnc2c(O)nc(NCc3ccc(Cl)c(Cl)c3)nc21	4.76 ± 1.4
NC(=O)c1ccc(I)c([N+](=O)[O-])c1	1.54 ± 0.63
O=C(O)C(Cc1c[nH]c2ccccc12)N1C(=O)c2ccccc2C1=O (stereo not given)	6.93 ± 1.2
Clc1cccc(-c2nnc(-c3ccccc3)o2)c1	1.33 ± 1.1
CSc1ccc2c(c1)C(N1CCN(C)CC1)Cc1ccccc1S2 (stereo not given)	5.75 ± 2.9
O=C(Nc1ccccc1)N(Cc1cc(Br)ccc1O)c1ccc(F)cc1	3.85 ± 1
O=c1nc(N2CCN(CC3CCCCC3)CC2)sc2c([N+](=O)[O-])cc(C(F)(F)F)cc12	4.77 ± 2.5
CCc1cc(CCCOc2c(C)cc(-c3noc(C(F)(F)F)n3)cc2C)on1	5.28 ± 4
COc1cc(Cc2cc(N)nc(N)n2)cc(OC)c1OC	5.56 ± 1.2
CC(C)(C)c1ccc(OCCn2nc(C(=O)O)c3ccccc3c2=O)cc1	4.58 ± 1.4
NCC(=O)Nc1ccc(-n2nc(C(F)(F)F)cc2-c2ccc3c(ccc4ccccc43)c2)cc1	4.52 ± 2.6
CC(C)Oc1ccc(-c2nc(-c3cccc4c3CC[C@@H]4NCCO)no2)cc1C#N	3.24 ± 0.4
CCN(CC)S(=O)(=O)c1ccc(Cl)c(C(=O)Nc2sc3c(c2C#N)CCCC3)c1	6.31 ± 2.1
Nc1nc2c(ncn2COC(CO)CO)c(=O)[nH]1	7.03 ± 4.7
COC(=O)Nc1nc2cc(Sc3ccccc3)ccc2[nH]1	7.64 ± 3.1
Nc1nc(O)c2ncn([C@@H]3O[C@H](CO)[C@@H](O)[C@H]3F)c2n1	4.36 ± 1.3

Same assay, conditions: infection time 6 days; 100 µM

SMILES	progeny production [%]
c1cnc(NCc2ccc(CNc3ncccn3)cc2)nc1	9.59 ± 5.8
O=[N+]([O-])c1ccc2c(CCc3c[nH]c4ccccc34)c[nH]c2c1	35.7 ± 12
C[C@@H](NC(=O)c1cccc(-c2cnc(-c3cc4ccccc4cn3)[nH]2)c1)c1ccc(F)cc1	8.24 ± 5.7
Nc1nc(Nc2ccc3nc(-c4ccc(F)cc4)cc(N)c3c2)cc(-c2ccccc2)n1	7.7 ± 7.8
Cc1c(F)cccc1NC(=O)Nc1ccc(Cl)c(S(=O)(=O)[C@H]2CCCNC2)c1O	13 ± 5.7
CC(C)(C)OC(=O)NCc1ccc(C(=O)N[C@H]2CCOC2=O)cc1	24.3 ± 18
CC1=C(/C=C/C(C)=C/C=C/C(C)=C/C(=O)Nc2ccc(O)cc2)C(C)(C)CCC1	11.6 ± 9.7
Nc1nc2c(ncn2COCCO)c(=O)[nH]1	8.34 ± 8.3
O=C1C=C(c2ccccc2)S(=O)(=O)c2ccccc21	38 ± 9.4
COc1ccc(OCc2ccc(COc3c(Cl)cccc3Cl)cc2)c(Cl)c1	12.3 ± 5.3
Oc1c(C(Nc2ccccn2)c2ccccc2)ccc2cccnc12 (stereo not given)	9.12 ± 7.2
CCOc1noc2cc(OCCC3CCN(c4ccc(C)nn4)CC3)ccc12	17.1 ± 11
O=C(NO)C1(CS(=O)(=O)c2ccc(Oc3ccc(Cl)cc3)cc2)CCOCC1	7.72 ± 4.5
Nc1nnc(-c2ccc(Cl)cc2)s1	16.3 ± 16
O=C(O)[C@H]1C2CCC(CC2)[C@@H]1Nc1nc(-c2c[nH]c3ncc(F)cc23)ncc1F	14.2 ± 12
O=C(Nc1cccc(C2=NCCN2)c1)c1ccc(-c2ccc(C(=O)Nc3cccc(C4=NCCN4)c3)cc2)cc1	27.6 ± 16
OC(Cn1cncn1)(Cn1cncn1)c1ccc(F)cc1F	22 ± 18
CO/N=C(\C(=O)N[C@@H]1C(=O)N2C(C(=O)OCOC(=O)C(C)(C)C)=C(/C=C\c3scnc3C)CS[C@H]12)c1csc(N)n1	13.1 ± 5.6
Nc1nc2c(ncn2/C=C2/CC2(CO)CO)c(=O)[nH]1	11.8 ± 3.7
CCNC(=O)Nc1cc2c(-c3ccnc(C)c3)ccc(CNC(=O)OC)c2cn1	17.2 ± 9.9

SMILES	progeny production [%]
CC(Cc1ccccc1)C(=O)Nc1ccc(Cl)cc1C(=O)O (stereo not given)	14.4 ± 0.88
COc1ccc(C[C@@H](C)[C@@H](C)Cc2ccc(OC)c(OC)c2)cc1OC	16 ± 4.1
Cc1cc(O)c2c(c1)C(=O)c1c(I)c(O)c(I)c(O)c1C2=O	25.1 ± 5.2
CSC[C@H]1CN(Cc2c[nH]c3c(N)ncnc23)C[C@@H]1O	15.3 ± 10
OCCCCn1cnc2c(O)nc(NCc3ccc(Cl)c(Cl)c3)nc21	10.6 ± 7.9
NC(=O)c1ccc(I)c([N+](=O)[O-])c1	10 ± 2.6
O=C(O)C(Cc1c[nH]c2ccccc12)N1C(=O)c2ccccc2C1=O (stereo not given)	9.79 ± 1.2
Clc1cccc(-c2nnc(-c3ccccc3)o2)c1	4.24 ± 2.4
CSc1ccc2c(c1)C(N1CCN(C)CC1)Cc1ccccc1S2 (stereo not given)	13.9 ± 9
O=C(Nc1ccccc1)N(Cc1cc(Br)ccc1O)c1ccc(F)cc1	17.4 ± 13
O=c1nc(N2CCN(CC3CCCCC3)CC2)sc2c([N+](=O)[O-])cc(C(F)(F)F)cc12	9.3 ± 5.1
CCc1cc(CCCOc2c(C)cc(-c3noc(C(F)(F)F)n3)cc2C)on1	12.5 ± 14
COc1cc(Cc2cc(N)nc(N)n2)cc(OC)c1OC	19.2 ± 12
CC(C)(C)c1ccc(OCCn2nc(C(=O)O)c3ccccc3c2=O)cc1	12 ± 6.5
NCC(=O)Nc1ccc(-n2nc(C(F)(F)F)cc2-c2ccc3c(ccc4ccccc43)c2)cc1	11.9 ± 7
CC(C)Oc1ccc(-c2nc(-c3cccc4c3CC[C@@H]4NCCO)no2)cc1C#N	4.7 ± 2.8
CCN(CC)S(=O)(=O)c1ccc(Cl)c(C(=O)Nc2sc3c(c2C#N)CCCC3)c1	31.3 ± 22
Nc1nc2c(ncn2COC(CO)CO)c(=O)[nH]1	10.9 ± 4.7
COC(=O)Nc1nc2cc(Sc3ccccc3)ccc2[nH]1	29.3 ± 18
Nc1nc(O)c2ncn([C@@H]3O[C@H](CO)[C@@H](O)[C@H]3F)c2n1	9.71 ± 4.6
